Laboratory results: the supplement of paper PMC9694430

What was measured:
Assay in all cases: thermal shift delta Tm vs DMSO control; higher = stronger stabilization (binding)
Details in all cases: 12.5 µM; protein concentration 2 µM
LOC_OS01G57100-cb003 = test system: LOC_OS01G57100-cb003
Procedure, shortened: (§1)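 Compounds dissolved in DMSO were added to purified rice kinase domain constructs, which had been expressed in E. coli, for differential scanning fluorimetry. Each well held 19.5 μl of 2 μM kinase in 100 mM potassium phosphate pH 7.5, 150 mM NaCl, 10% glycerol and 5 × SYPRO Orange. Fluorescence was followed from 25°C to 95°C at a rate of 0.05°C/s. Shifts in Boltzmann-fitted melting temperature are triplicate means relative to DMSO-only protein.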

LOC_OS01G60330-cb001 = test system: LOC_OS01G60330-cb001
Procedure, shortened: as §1

LOC_OS01G60700-cb002 = test system: LOC_OS01G60700-cb002
Procedure, shortened: as §1

LOC_OS01G63280-cb003 = test system: LOC_OS01G63280-cb003
Procedure, shortened: as §1

LOC_OS01G67340-cb003 = test system: LOC_OS01G67340-cb003
Procedure, shortened: as §1

LOC_OS01G70970-cb002 = test system: LOC_OS01G70970-cb002
Procedure, shortened: as §1

LOC_OS02G07810-cb001 = test system: LOC_OS02G07810-cb001
Procedure, shortened: as §1

LOC_OS02G08530-cb003 = test system: LOC_OS02G08530-cb003
Procedure, shortened: as §1

LOC_OS02G14120-cb001 = test system: LOC_OS02G14120-cb001
Procedure, shortened: as §1

LOC_OS02G17970-cb001 = test system: LOC_OS02G17970-cb001
Procedure, shortened: as §1

Structure (SMILES)	thermal shift delta Tm (LOC_OS01G57100-cb003) [°C]	thermal shift delta Tm (LOC_OS01G60330-cb001) [°C]	thermal shift delta Tm (LOC_OS01G60700-cb002) [°C]	thermal shift delta Tm (LOC_OS01G63280-cb003) [°C]	thermal shift delta Tm (LOC_OS01G67340-cb003) [°C]	thermal shift delta Tm (LOC_OS01G70970-cb002) [°C]	thermal shift delta Tm (LOC_OS02G07810-cb001) [°C]	thermal shift delta Tm (LOC_OS02G08530-cb003) [°C]	thermal shift delta Tm (LOC_OS02G14120-cb001) [°C]	thermal shift delta Tm (LOC_OS02G17970-cb001) [°C]
NC(=O)c1cnc(N[C@@H]2CCCC[C@@H]2N)nc1Nc1cccc(-n2nccn2)c1	2.55	0.94	1.04	0.28	0.99	2.19	-0.28	4.36	2.99	1.5
COCCNCc1ccc(-c2cc3nccc(Oc4ccc(NC(=O)C5(C(=O)Nc6ccc(F)cc6)CC5)cc4F)c3s2)nc1 [Sitravatinib (MGCD516)]	0.24	1.12	-0.27	1.87	7.72	5.29	0.47	2.12	7.48	1.18
COc1cc(OC)cc(-c2cc3cnc(N)nc3nc2NC(=O)NC(C)(C)C)c1	1.18	0.3	0.16	0.24	-0.11	0.35	-0.88	0.52	0.72	-0.49
CNC(=O)c1cc(Oc2ccc(NC(=O)Nc3cc(C(C)(C)C)nn3-c3ccc4ncccc4c3)c(F)c2)ccn1 [Rebastinib (DCC-2036)]	2.72	1.36	0.84	11.5	0.32	3.62	1.36	2.28	8.15	1.32
Cc1cc(Nc2cc(N)ncn2)c(=O)n2c1C(=O)NC21CCCCC1	1.68	0.51	-0.25	-0.02	0.19	0.38	-1.2	0.72	2.1	-0.32
CCc1cnn2c(NCc3ccc[n+]([O-])c3)cc(N3CCCC[C@H]3CCO)nc12	1.62	1.64	0.78	0.34	-0.24	0.27	1.17	0.89	0.57	0.96
CN1CCN(c2ccc(C(=O)Nc3n[nH]c4ccc(Cc5cc(F)cc(F)c5)cc34)c(NC3CCOCC3)c2)CC1 [Entrectinib (RXDX-101)]	0.09	4.04	0.42	-0.06	0.57	1.01	0.27	3.95	5.28	0.09
C=CC(=O)N1CC[C@@H](Oc2nc(Nc3ccc(N4CCC(N5CCN(C)CC5)CC4)cc3)c(C(N)=O)nc2CC)C1 [Naquotinib(ASP8273)]	0.96	9.41	0.02	0.22	1.05	5.67	-0.78	4.36	8.5	0.57
